Assay results: PubChem BioAssay (EPA / NIEHS)
More than one record can exist for a structure, and the calls need not agree. Active and inactive are the calls of the source. How the source made its calls: active means hit-call score of the fitted dose curve at least 0.9, where 1 is the maximum; inactive means score below 0.9.

Key:
[1] = target: Transcription factor E2F1 (Homo sapiens) (UniProt Q01094); test: ATG_E2F_CIS: Attagene CIS-FACTORIAL HepG2 Assay for human E2F Transcription Factor 1 (AID 2282935); conditions: HepG2 Attagene cis-reporter, E2F reporter RNA transcripts; actives raise or lower the signal
Outline: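 Liver-derived HepG2 cells expressing transfected promoter-driven reporter units received test chemical for 24 hours. Signal gains or losses were fitted bidirectionally against DMSO.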

[2] = ATG_E_Box_CIS: Attagene CIS-FACTORIAL HepG2 Assay for human Enhancer Box (E-box) (AID 2282936); conditions: HepG2 E-box cis-reporter transcription, actives raise or lower the signal
Outline: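 In this cell-based setup, HepG2 cells bearing transfected promoter-driven reporter units were exposed to chemicals for 24 h; reporter transcripts were amplified, 6-FAM-labelled, cut with HpaI and sized by capillary electrophoresis.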

[3] = ATG_M_61_CIS: Attagene CIS-FACTORIAL HepG2 Assay for M61 Transcription Factor (Internal Marker) (AID 2282937); conditions: HepG2 Attagene CIS-FACTORIAL M61 internal marker reporter; actives raise or lower the signal
Outline: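 Readout is reporter mRNA by RT-PCR, fluorescent primer extension and capillary electrophoresis, with gain or loss fitted relative to DMSO. Transfected HepG2 cells carrying endogenous-TF-driven cis reporters were exposed to chemicals for 24 hours.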

[4] = ATG_M_19_CIS: Attagene CIS-FACTORIAL HepG2 Assay for M19 Transcription Factor (Internal Marker) (AID 2282939); conditions: HepG2 Attagene CIS-FACTORIAL M19 internal marker reporter; actives raise or lower the signal
Outline: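 Chemical-treated HepG2 (24 h) with MRTU constructs; reporter transcripts detected by fluorescent RT-PCR fragment analysis on capillary electrophoresis. Internal background marker, DMSO as baseline.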

[5] = ATG_ERE_CIS: Attagene CIS-FACTORIAL HepG2 Assay for Estrogen Response Element (ERE) (AID 2282940); conditions: HepG2 ERE cis-reporter, Attagene RNA transcript; actives raise or lower the signal
Outline: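 Human liver cells (HepG2) bearing transiently transfected, promoter-regulated reporter units were exposed 24 h. Reporter mRNA induction was detected by capillary electrophoresis of labelled RT-PCR products and fitted bidirectionally to DMSO.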

[6] = ATG_Ets_CIS: Attagene CIS-FACTORIAL HepG2 Assay for human Erythroblast Transformation Specific (ETS) (AID 2282941); conditions: HepG2 ETS cis-reporter transcription, actives raise or lower the signal
Outline: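 RT-PCR/capillary electrophoresis fluorescence read-out of reporter mRNA; HepG2 transient multi-reporter transfection; 24 h compound exposure; gain or loss of signal fitted bidirectionally relative to DMSO.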

[7] = target: Hepatocyte nuclear factor 3-beta (Homo sapiens) (UniProt Q9Y261); test: ATG_FoxA2_CIS: Attagene CIS-FACTORIAL HepG2 Assay for human Forkhead box A2 (FOXA2) (AID 2282942); conditions: HepG2 cis-reporter transcription factor activity, 24 h; actives raise or lower the signal
Outline: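 Endogenous transcription factor activity is captured via cis-element-driven reporter transcripts in transfected HepG2. Total RNA taken at 24 h post-dosing; labelled RT-PCR products resolved by capillary electrophoresis. Gain or loss fitted versus DMSO.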

[8] = ATG_FoxO_CIS: Attagene CIS-FACTORIAL HepG2 Assay for human Forkhead box O (FoxO) (AID 2282943); conditions: HepG2 Attagene cis-reporter, FoxO element, mRNA; actives raise or lower the signal
Outline: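 Transfected HepG2 reporter cells exposed to test chemical for 24 h; reporter RNA measured by reverse transcription, PCR and fluorescent capillary electrophoresis; curves fitted for increases and decreases against DMSO.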

[9] = ATG_GLI_CIS: Attagene CIS-FACTORIAL HepG2 Assay for human Zinc Finger Protein GLI1 (AID 2282945); conditions: HepG2, Attagene cis-factorial reporter mRNA, GLI element; actives raise or lower the signal
Outline: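 Transiently transfected HepG2 cells report endogenous transcription factor activity via cis-element-driven reporter units. After 24 h compound exposure, reporter mRNA was measured by RT-PCR with capillary electrophoresis; bidirectional fitting against DMSO baseline.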

[10] = ATG_GRE_CIS: Attagene CIS-FACTORIAL HepG2 Assay for human Glucocorticoid Response Elements (GRE) (AID 2282947); conditions: HepG2 GRE cis-reporter, Attagene multiplex mRNA; actives raise or lower the signal
Outline: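 Fluorescence intensity of reporter-specific cDNA fragments, separated by capillary electrophoresis, provides the signal. Constructs carry cis-regulating promoters in transiently transfected HepG2 liver cells; 24 h incubation; fitting is bidirectional against DMSO.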

[11] = ATG_ISRE_CIS: Attagene CIS-FACTORIAL HepG2 Assay for human Interferon Regulatory Factor 1 (IRF1) binding to an Interferon-Stimulated Response Element (ISRE) (AID 2282948); conditions: HepG2 ISRE cis-reporter (Attagene), mRNA transcription readout; actives raise or lower the signal
Outline: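 Read-out: fluorescent RT-PCR products resolved by capillary electrophoresis, reporting endogenous transcription factor activity via ISRE-driven reporter mRNA in transfected HepG2 cells dosed for 24 h; gain or loss fitted relative to DMSO.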

[12] = ATG_M_32_CIS: Attagene CIS-FACTORIAL HepG2 Assay for M32 Transcription Factor (Internal Marker) (AID 2282949); conditions: HepG2 Attagene cis-factorial M32 reporter, mRNA; actives raise or lower the signal;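 further: background control marker of the multiplexed CIS panel rather than a real target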
Outline: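 HepG2 human liver cells transiently transfected with cis-promoter-driven multiple reporter transcription units, dosed 24 h. Reporter mRNA quantified by RT-PCR, FAM-labelled primer extension, HpaI digest and capillary electrophoresis; bidirectional fit versus DMSO baseline.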

[13] = ATG_M_06_CIS: Attagene CIS-FACTORIAL HepG2 Assay for M06 Transcription Factor (Internal Marker) (AID 2282950); conditions: HepG2 Attagene CIS-FACTORIAL M06 internal marker reporter; actives raise or lower the signal
Outline: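 Cells (HepG2, transiently carrying cis-driven reporter units) receive chemical for 24 h before RNA isolation. Reporter cDNA is PCR-amplified, FAM-labelled by primer extension, HpaI-digested and sized on a capillary analyser.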

[14] = target: Hypoxia-inducible factor 1-alpha (Homo sapiens) (UniProt Q16665); test: ATG_HIF1a_CIS: Attagene CIS-FACTORIAL HepG2 Assay for human Hypoxia Inducible Factor 1 (HIF1A) (AID 2282951); conditions: HepG2 Attagene cis-factorial HIF1a reporter transcription; actives raise or lower the signal
Outline: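 Activity is fitted in both directions relative to DMSO. Reporter transcripts are read by RT-PCR, fluorescent primer extension and capillary electrophoresis after 24 h chemical treatment. The cells are HepG2 carrying transiently transfected cis-element-driven reporter units responding to endogenous factors.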

[15] = target: Heat shock factor protein 1 (Homo sapiens) (UniProt Q00613); test: ATG_HSE_CIS: Attagene CIS-FACTORIAL HepG2 Assay for human Heat Shock Transcription Factor 1 (HSE) (AID 2282953); conditions: HepG2 HSE cis-reporter, Attagene RNA transcription; actives raise or lower the signal
Outline: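 Liver-derived HepG2 cells carry transiently introduced multiple reporter units governed by cis promoters. Reporter RNA measured 24 h post-dose through reverse transcription, PCR amplification, fluorescent labelling and capillary electrophoresis, normalised to DMSO.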

[16] = ATG_MRE_CIS: Attagene CIS-FACTORIAL HepG2 Assay for human Metal Responsive Element (MRE) (AID 2282954); conditions: HepG2 MRE cis-reporter transcription, Attagene multiplex; actives raise or lower the signal
Outline: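 Measured here is mRNA induction from an MRE cis-element reporter in HepG2 after 24 h, quantified by fluorescence of labelled RT-PCR products on capillary electrophoresis; gain- and loss-of-signal fits use DMSO as baseline.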

[17] = ATG_GATA_CIS: Attagene CIS-FACTORIAL HepG2 Assay for human GATA Binding Protein (AID 2282944); conditions: HepG2 GATA cis-element reporter, Attagene multiplex mRNA; actives raise or lower the signal
Outline: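 Transfected cis-reporter HepG2 cells were treated with chemicals for 24 hours. Total RNA was then converted to cDNA, amplified with reporter-specific primers and analysed by fluorescent capillary electrophoresis, using DMSO-treated wells as baseline.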

[18] = target: Hepatocyte nuclear factor 6 (Homo sapiens) (UniProt Q9UBC0); test: ATG_HNF6_CIS: Attagene CIS-FACTORIAL HepG2 Assay for human Hepatocyte Nuclear Factor 6 (HNF6) (AID 2282952); conditions: HepG2 Attagene cis-factorial HNF6 reporter transcription; actives raise or lower the signal
Outline: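 Readout: fluorescent reporter-transcript fragments resolved by capillary electrophoresis after RT-PCR, reflecting endogenous factor activity in transfected HepG2. Exposure 24 h. Gain or loss of signal fitted bidirectionally against DMSO.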

Measured: AC50

Sequence of Hypoxia-inducible factor 1-alpha (Homo sapiens) (Q16665 whole entry, looked up): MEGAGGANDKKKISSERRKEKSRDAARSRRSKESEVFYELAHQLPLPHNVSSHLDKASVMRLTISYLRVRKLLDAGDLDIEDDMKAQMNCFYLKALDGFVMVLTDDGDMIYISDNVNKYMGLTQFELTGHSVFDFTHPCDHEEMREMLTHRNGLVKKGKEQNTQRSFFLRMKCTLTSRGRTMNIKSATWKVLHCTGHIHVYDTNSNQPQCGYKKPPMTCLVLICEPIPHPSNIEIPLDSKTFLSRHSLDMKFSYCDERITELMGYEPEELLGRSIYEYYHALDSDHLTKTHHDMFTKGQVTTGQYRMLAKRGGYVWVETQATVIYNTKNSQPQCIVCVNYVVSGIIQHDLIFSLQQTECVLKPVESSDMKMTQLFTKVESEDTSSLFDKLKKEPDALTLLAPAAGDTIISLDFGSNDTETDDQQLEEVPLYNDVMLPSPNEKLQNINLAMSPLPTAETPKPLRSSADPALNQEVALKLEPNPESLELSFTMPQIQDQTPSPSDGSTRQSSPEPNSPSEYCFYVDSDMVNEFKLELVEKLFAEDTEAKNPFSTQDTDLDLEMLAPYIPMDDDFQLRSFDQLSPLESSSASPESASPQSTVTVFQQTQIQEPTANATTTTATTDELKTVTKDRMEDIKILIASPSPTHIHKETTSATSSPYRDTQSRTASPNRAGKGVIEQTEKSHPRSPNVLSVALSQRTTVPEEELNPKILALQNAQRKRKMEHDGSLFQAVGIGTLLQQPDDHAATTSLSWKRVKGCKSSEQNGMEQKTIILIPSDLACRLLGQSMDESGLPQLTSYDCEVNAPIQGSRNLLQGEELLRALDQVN
Sequence of Hepatocyte nuclear factor 3-beta (Homo sapiens) (Q9Y261 whole entry, looked up): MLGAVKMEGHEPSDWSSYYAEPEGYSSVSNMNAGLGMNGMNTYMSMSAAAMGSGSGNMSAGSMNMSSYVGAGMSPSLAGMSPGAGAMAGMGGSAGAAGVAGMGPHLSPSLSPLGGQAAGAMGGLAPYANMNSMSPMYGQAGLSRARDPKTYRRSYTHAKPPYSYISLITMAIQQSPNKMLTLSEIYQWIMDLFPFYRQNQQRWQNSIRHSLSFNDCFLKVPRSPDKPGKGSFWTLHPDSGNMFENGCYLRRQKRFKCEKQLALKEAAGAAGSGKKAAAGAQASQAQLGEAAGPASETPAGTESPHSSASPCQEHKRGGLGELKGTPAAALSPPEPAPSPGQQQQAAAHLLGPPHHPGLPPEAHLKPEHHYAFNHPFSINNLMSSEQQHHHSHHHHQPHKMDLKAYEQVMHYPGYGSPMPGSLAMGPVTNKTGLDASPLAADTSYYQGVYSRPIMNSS
Sequence of Transcription factor E2F1 (Homo sapiens) (Q01094 whole entry, looked up): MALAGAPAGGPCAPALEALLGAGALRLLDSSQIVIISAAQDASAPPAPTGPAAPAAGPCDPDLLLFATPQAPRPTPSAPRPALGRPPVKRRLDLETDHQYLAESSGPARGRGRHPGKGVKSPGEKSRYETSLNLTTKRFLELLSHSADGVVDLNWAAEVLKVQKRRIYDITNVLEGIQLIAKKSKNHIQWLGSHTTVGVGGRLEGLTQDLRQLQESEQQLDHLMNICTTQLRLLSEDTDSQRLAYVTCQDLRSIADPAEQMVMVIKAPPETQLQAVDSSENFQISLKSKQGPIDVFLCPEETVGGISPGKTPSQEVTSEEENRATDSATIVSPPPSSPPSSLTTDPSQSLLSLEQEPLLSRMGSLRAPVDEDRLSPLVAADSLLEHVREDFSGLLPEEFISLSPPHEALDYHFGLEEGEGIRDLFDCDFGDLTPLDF
Sequence of Heat shock factor protein 1 (Homo sapiens) (Q00613 whole entry, looked up): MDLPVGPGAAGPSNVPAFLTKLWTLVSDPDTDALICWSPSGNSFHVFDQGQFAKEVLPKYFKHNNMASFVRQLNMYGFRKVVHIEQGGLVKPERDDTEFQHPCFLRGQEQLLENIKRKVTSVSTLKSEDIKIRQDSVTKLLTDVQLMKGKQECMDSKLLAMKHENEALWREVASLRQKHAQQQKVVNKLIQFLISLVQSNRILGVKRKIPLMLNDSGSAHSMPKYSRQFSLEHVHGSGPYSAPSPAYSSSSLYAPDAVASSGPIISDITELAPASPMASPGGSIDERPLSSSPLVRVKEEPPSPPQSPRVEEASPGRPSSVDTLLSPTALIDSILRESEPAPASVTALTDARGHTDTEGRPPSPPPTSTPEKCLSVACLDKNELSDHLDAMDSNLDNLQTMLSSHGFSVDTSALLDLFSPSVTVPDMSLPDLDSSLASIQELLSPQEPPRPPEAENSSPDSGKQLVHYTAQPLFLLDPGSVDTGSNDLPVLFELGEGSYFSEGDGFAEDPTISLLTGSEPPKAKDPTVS
Sequence of Hepatocyte nuclear factor 6 (Homo sapiens) (Q9UBC0 whole entry, looked up, the tested form may be a part): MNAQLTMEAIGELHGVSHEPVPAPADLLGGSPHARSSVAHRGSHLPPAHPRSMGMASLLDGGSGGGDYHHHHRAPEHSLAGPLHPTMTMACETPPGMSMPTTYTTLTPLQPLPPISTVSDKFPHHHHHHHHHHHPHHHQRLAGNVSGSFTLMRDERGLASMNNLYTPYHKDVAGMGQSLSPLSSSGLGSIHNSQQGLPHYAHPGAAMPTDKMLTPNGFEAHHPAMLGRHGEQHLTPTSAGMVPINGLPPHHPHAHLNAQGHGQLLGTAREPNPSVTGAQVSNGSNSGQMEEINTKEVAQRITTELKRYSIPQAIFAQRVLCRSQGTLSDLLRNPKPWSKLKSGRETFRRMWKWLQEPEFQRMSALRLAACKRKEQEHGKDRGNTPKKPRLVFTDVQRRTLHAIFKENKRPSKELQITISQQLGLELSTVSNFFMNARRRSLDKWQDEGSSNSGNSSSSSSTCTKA

C=CCC1=C(C)[C@@H](OC(=O)[C@@H]2[C@@H](C=C(C)C)C2(C)C)CC1=O
active: [16] 5.26 µM
not listed: [17] | [18]
inactive: all other assays above

CCOc1cc(Oc2ccc(C(F)(F)F)cc2Cl)ccc1[N+](=O)[O-]
active: [5] 13.1 µM | [16] 22 µM
not listed: [17] | [18]
inactive: all other assays above

CC(Oc1ccc(Cl)cc1Cl)C(=O)O (configuration not stated)
inactive: all assays above

CC1=C(C(=O)Nc2ccccc2)SCCO1
not listed: [17] | [18]
inactive: all other assays above

CN(C)C(=S)SSC(=S)N(C)C
not listed: [18]
inactive: all other assays above

C=CC1(C)OC(=O)N(c2cc(Cl)cc(Cl)c2)C1=O (configuration not stated)
not listed: [17] | [18]
inactive: all other assays above

O=C(O)c1nc(Cl)ccc1Cl
not listed: [18]
inactive: all other assays above

Cc1c(F)c(F)c(COC(=O)C2C(/C=C(\Cl)C(F)(F)F)C2(C)C)c(F)c1F (configuration not stated)
not listed: [17] | [18]
inactive: all other assays above

CC1COC(Cn2cncn2)(c2ccc(Oc3ccc(Cl)cc3)cc2Cl)O1 (configuration not stated)
active: [5] 0.245 µM | [16] 3.17 µM
not listed: [17]
inactive: all other assays above

CC(C)C1(C)N=C(c2nc3ccccc3cc2C(=O)O)NC1=O (configuration not stated)
not listed: [17] | [18]
inactive: all other assays above

CCc1nn(C)c(C(=O)NCc2ccc(C(C)(C)C)cc2)c1Cl
active: [16] 2.3 µM
not listed: [17] | [18]
inactive: all other assays above

CNC(=S)S
inactive: [1] | [2] | [3] | [4] | [5] | [6] | [7] | [8] | [9] | [10] | [11] | [12] | [13] | [14] | [15] | [16]
active: [11] 73.5 µM | [15] 83 µM | [16] 70.4 µM

CCCN(CCC)c1c([N+](=O)[O-])cc(S(N)(=O)=O)cc1[N+](=O)[O-]
not listed: [17] | [18]
inactive: all other assays above

CON(C)C(=O)Nc1ccc(Cl)c(Cl)c1
not listed: [17] | [18]
inactive: all other assays above
